Most compounds without a hit are left out; they make up all but 2.8% or so of the library.
Rev-erbA mod: Rev-erb alpha (human) modulation; Rev-erbα–FITC-DNA binding, fluorescence polarization, 90 min; activity, % at 10 µM; 0.79% of 370,000 active;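 active = activity above about 14%, limit read from the data; passing the limit was not always enough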;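 also: 0% = DMSO wells with 35 nM protein and 100% = DMSO wells with 750 nM protein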
PG9 Ab binder: small molecules binding HIV-1 gp120 antibody PG9; inhibition, % at 6.7 µM; AID 624416; TR-FRET gp120-PG9 antibody binding; 0.43% of 360,000 active; in the data active = inhibition above about 8.5%
proKLK7 act: activators of human kallikrein-7 zymogen | P49862 | AID 652039 | 0.9% of 370,000 active | activation, % at 7 µM | purified proKLK7, EDANS-DABCYL substrate fluorescence; 100% is mature enzyme control, 0% vehicle;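 active = activation above the mean of all tested compounds plus 3 SD, computed per campaign excluding outliers beyond control limits, cut at about 13% in these data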
Target sequence (P49862 whole entry, looked up): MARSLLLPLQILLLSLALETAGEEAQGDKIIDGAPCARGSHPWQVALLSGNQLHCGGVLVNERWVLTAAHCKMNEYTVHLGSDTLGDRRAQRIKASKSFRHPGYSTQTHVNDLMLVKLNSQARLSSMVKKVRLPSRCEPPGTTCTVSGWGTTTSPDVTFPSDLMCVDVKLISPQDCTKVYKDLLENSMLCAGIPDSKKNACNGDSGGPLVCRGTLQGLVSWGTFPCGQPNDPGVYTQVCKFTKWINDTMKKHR
PP5 primary: PP5 (human) phosphatase inhibition; purified PP5c, OMFP substrate fluorescence; inhibition, % at 6.7 µM; 0.18% of 320,000 active;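 active = inhibition above the campaign's mean inhibition across all tested compounds plus 3 SD, cut at about 9.5% in these data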;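 also: 0% = DMSO only and 100% = 100 µM cantharidin control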
JMJD2C inh: inhibitors of human GASC-1 (JMJD2C) demethylase; GST-JMJD2C(1-420) H3K9me3 demethylation, DELFIA europium; inhibition, % at 2.35 µM; AID 2099; 0.069% of 330,000 active; Q9H3R0;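 active = more than half of a compound's replicate wells show inhibition beyond 50%, single wells judged on their own value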;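 also: signal counts dimethyl H3K9 product captured on neutravidin plate; 0% = median of DMSO wells and 100% = 0.3 times that DMSO median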
Target sequence (Q9H3R0 1-420 limits assumed): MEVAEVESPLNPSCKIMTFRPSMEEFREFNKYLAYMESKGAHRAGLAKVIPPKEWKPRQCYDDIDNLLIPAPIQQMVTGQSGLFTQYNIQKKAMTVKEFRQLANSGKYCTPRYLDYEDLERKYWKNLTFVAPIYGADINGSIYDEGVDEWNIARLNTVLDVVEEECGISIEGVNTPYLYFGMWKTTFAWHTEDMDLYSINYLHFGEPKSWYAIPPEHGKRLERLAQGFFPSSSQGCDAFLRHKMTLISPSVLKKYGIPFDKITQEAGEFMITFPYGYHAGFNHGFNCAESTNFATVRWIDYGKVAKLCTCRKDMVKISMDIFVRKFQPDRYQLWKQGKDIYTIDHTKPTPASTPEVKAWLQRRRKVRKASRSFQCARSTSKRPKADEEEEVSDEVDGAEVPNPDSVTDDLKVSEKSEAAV
PP1 inh: blocks human PP1-alpha phosphatase, a PP5 counter-screen. P62136. purified PP1alpha, OMFP fluorescence. inhibition, % at 6.7 µM. 0.9% of 320,000 active. AID 2235;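 active = inhibition above the mean inhibition of all tested compounds plus 3 SD, computed separately for each screening campaign, cut at about 15% in these data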
proKLK7 act conf: confirmation of human kallikrein-7 zymogen activators; shares compounds with proKLK7 act; purified proKLK7, EDANS-DABCYL substrate fluorescence; scaled: vehicle 0, mature enzyme 100; activation, % at 7 µM; 68% of 3,200 active; AID 686949;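 active = activation, as change over the incubation, above the mean of all tested compounds plus 3 SD, cut at about 13% in these data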
EDANS interfere: optically interferes with EDANS-DABCYL signal, flagging KLK7 hits; EDANS-DABCYL substrate fluorescence interference, no enzyme, 4 h; solvent 0%, active enzyme control 100%; activation, % at 7 µM; AID 686952; shares compounds with proKLK7 act; 80% of 3,200 active;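 active = activation above the all-compound mean plus 3 SD, ignoring values outside control-based bounds, cut at about 4.8% in these data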;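 also: value is the 4 h activation minus the activation read at time zero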
* hit, by the source's call; ? = inconclusive; nt = no result given.

SMILES	Rev-erbA mod	PG9 Ab binder	proKLK7 act	PP5 primary	JMJD2C inh	PP1 inh	proKLK7 act conf	EDANS interfere
c1ccc(-c2nc(N3CCCCC3)nc3ccccc23)cc1	4.4	2.8	22.4*	1.6	-3.4	-2.6	-69.2	-50.2
Nc1cc(C(=O)O)c(Oc2ccc(Cl)cc2Cl)cc1C(=O)O	-0.8	-1.4	25.5*	0.3	12.6	0.1	57.4*	51.0*
CC(=O)Nc1ccc(S(=O)(=O)N(C)Cc2ccccc2)cc1	-0.5	-2.3	-0.4	0.3	-2.4	6.0	nt	nt
COc1ccccc1Nc1nc(-c2ccccc2O)nc2ccccc12	11.1	-0.9	-0.6	4.0	?	-2.0	nt	nt
CCN1c2ccccc2-c2nc3ccccc3n2C1c1ccco1 (centres undefined)	-2.4	1.2	27.1*	4.6	0.0	1.9	-9.2	-13.0
COc1ccc(C(=O)CSc2nnc(-c3cccnc3)n2-c2ccc(C)cc2)cc1	-0.3	nt	-0.8	nt	nt	nt	nt	nt
c1ccc(Nc2nc3ccccc3n3nnnc23)cc1	-1.5	-1.6	19.5*	0.1	-0.9	0.1	2.4	46.2*
COCCOC(=O)C1=C(C)NC2=C(C(=O)CC(C)(C)C2)C1c1cccnc1 (centres undefined)	2.1	-0.5	18.0*	0.8	-18.5	1.8	38.6*	34.3*
CCN1CCN(c2cc(C)c3cc(NC(=S)N4CCN(c5ccccc5F)CC4)ccc3n2)CC1	2.0	-2.4	14.1*	2.3	4.9	-1.1	1.1	2.2
O=C(COC(=O)CCCNC(=O)c1ccc(Cl)cc1)NC1CC1	0.6	-0.5	13.9*	-0.5	-0.2	-1.1	-0.6	-1.2
CC(C)N(C(=O)[C@H]1C[C@H](CC(=O)NCC23CC4CC(CC(C4)C2)C3)C(=O)N2CCc3c([nH]c4cc(-c5ccco5)ccc34)[C@]12C)C(C)C	-6.7	-0.3	0.5	nt	nt	nt	nt	nt
CCOC(=O)[C@@]12CCCC=C1N(CCc1ccc(Cl)cc1)C(=O)[C@H]2CC(=O)NCc1cccs1	4.7	nt	-0.1	nt	nt	nt	nt	nt
Nc1nc2c(ncn2[C@@H]2O[C@H](C(=O)NCC3CCCCC3)[C@@H](O)[C@H]2O)c(=O)[nH]1	-0.8	0.6	0.7	nt	nt	nt	nt	nt
CCOC(=O)/C(=C(/C)N)C1CC(=O)NC1=O (centres undefined)	0.3	-1.2	33.3*	nt	nt	nt	37.3*	37.5*
CCOC(=O)c1cnc2cc3c(cn2c1=O)CCCC3	3.8	1.3	12.8*	-1.7	-5.8	-1.0	6.2	10.2*
CCN(CC)C(=O)CC[C@@H]1CC[C@]2(CCCN(Cc3cccs3)C2)O1	-1.0	nt	-0.1	nt	nt	nt	nt	nt
O=C1CCc2cc(S(=O)(=O)N3CCN(c4ccccc4Cl)CC3)ccc2N1	3.9	nt	0.4	nt	nt	nt	nt	nt
O=C1CCCC2=C1C(c1ccncc1)n1c(nc3ccccc31)N2 (centres undefined)	-1.8	2.9	47.0*	-0.9	12.1	-0.4	63.2*	75.2*
O=c1c2c3c(sc2nc(NCCO)n1Cc1ccco1)CCCCC3	-0.3	-0.1	-0.2	4.0	52.5	-2.0	nt	nt
CCOCCCn1c(=NC(C)=O)c(C#N)cc2c(=O)n3ccccc3nc21	-18.2	0.4	22.6*	0.6	-18.1	-5.9	6.3	16.7*
CC(C)(CO)[C@@H](O)C(=O)NCCCC(=O)O	4.5	nt	nt	nt	nt	nt	nt	nt
COc1cc2c(cc1OC)C(C(N)=O)NCC2 (centres undefined)	1.6	-0.6	54.4*	nt	nt	nt	0.2	0.7
COc1ccccc1-c1cc(-c2ccccc2)nc(=O)[nH]1	-2.9	-0.4	17.7*	1.1	1.3	-3.5	9.8	14.3*
Cc1ccc(-n2[nH]c(C)c(C=Nc3ccc4[nH]c(=O)[nH]c4c3)c2=O)cc1C	-3.7	-1.4	179.2*	2.8	-22.0	3.2	186.4*	168.8*
COc1ccc2c(C(=O)NCCCCO)c(-c3ccc(S(C)(=O)=O)cc3)sc2c1	-4.2	1.7	48.6*	nt	33.8	nt	65.2*	82.2*
SMILES	Rev-erbA mod	PG9 Ab binder	proKLK7 act	PP5 primary	JMJD2C inh	PP1 inh	proKLK7 act conf	EDANS interfere
COc1ccccc1NC(=O)COC(=O)c1cc2ccccc2cc1O	5.0	-0.9	1.4	-1.2	8.5	-2.4	nt	nt
Cc1c(O)ccc2c(CN(C)Cc3ccccc3)cc(=O)oc12	-1.2	-1.0	-74.2	0.3	7.6	-0.2	nt	nt
COC(=O)[C@]12C[C@H](CC(=O)NCc3cccc4ccccc34)C(=O)N(Cc3ccc(Cl)cc3Cl)C1=C[C@H](C1CCCC1)O[C@@H]2C	8.6	nt	0.7	nt	nt	nt	nt	nt
Cc1cc(/C=N/n2cnnc2)c(C)n1-c1ccc(Cl)cc1	9.8	-0.2	0.7	3.5	-0.7	-3.6	nt	nt
COCc1[nH]nc2c1C(c1ccc(F)cc1)NC2=O (centres undefined)	10.6	-0.9	0.1	nt	nt	nt	nt	nt
C=CCc1cccc(/C=N/NC(=O)C(C)Nc2cccc(C)c2)c1O (centres undefined)	0.5	-2.2	-11.3	8.0	5.4	5.4	nt	nt
CCCN1CCCCC(NC(=O)c2ccc(-c3ccccc3)cc2)C1=O (centres undefined)	-2.4	-1.5	-0.4	nt	nt	nt	nt	nt
c1ccc2c(N3CCCCC3)nc(N3CCCC3)nc2c1	2.7	-1.0	-1.7	0.7	0.3	-3.5	nt	nt
COc1ccc(NC(=O)c2ccc(-c3ccc(OC)cc3)s2)cc1	4.2	2.2	0.1	0.1	13.5	0.6	nt	nt
COc1cc2c(cc1OC)C(C1(O)CCCCC1)NCC2 (centres undefined)	0.6	-0.8	20.7*	nt	4.0	nt	13.9*	14.2*
Cc1ccc(NC(=O)N2CCC(N(C)CCC(C)C)CC2)cc1F	-4.5	nt	0.1	nt	nt	nt	nt	nt
O=C(c1ccco1)N1C(=O)c2cccc3cccc1c23	-3.2	0.3	35.1*	1.0	-2.0	3.6	87.0*	89.7*
COCC(C)N1C(=O)Cc2c1nc(N)c1c(N)nc(N3CCN(c4ccccc4F)CC3)c(C#N)c21 (centres undefined)	-4.1	1.7	-23.6	7.7	11.9	11.0	nt	nt
COc1ccc(CNS(=O)(=O)CC2NCc3ccc(C)cc32)cc1 (centres undefined)	5.9	nt	-0.2	nt	nt	nt	nt	nt
O=C(C1CCCN1S(=O)(=O)c1cccc2ccccc12)N1CCN(c2ccccc2)CC1 (centres undefined)	-1.2	nt	0.0	nt	nt	nt	nt	nt
CCOC(=O)c1sc2nc(C)nc(NCc3ccccc3)c2c1C	4.5	-0.3	-2.2	2.3	-9.6	0.4	nt	nt
O=C(CSc1nc2ccccc2o1)Nc1ccc(N2CCOCC2)cc1	0.8	-2.5	-0.3	3.2	145.6	-2.1	nt	nt
COc1ccc2oc(=N)c(-c3nnc4n3CCCCC4)cc2c1	4.2	-3.2	-5.8	-1.6	2.3	0.8	nt	nt

From PubChem BioAssay
